The structures appear in SMILES notation. The source made the active and inactive calls.

Among the data in PubChem BioAssay are composite z-score and z-score values, retold here.

Test [1] has as its system PRMT1 (protein arginine N-methyltransferase 1). Briefly: small molecules binding arginine methyltransferase PRMT1 – biochemical, small-molecule microarray, 635 nm fluorescence, primary screen (AID 1088).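 Note: binding of Prmt1 protein to compounds spotted on small-molecule microarray slides.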 Conditions: higher = more signal.
The nature of test [2]: growth effects on S. cerevisiae YJM789 – YJM789 clinical isolate, OD600, 24 h, basal, primary screen (AID 1089).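 Note: growth of clinical yeast isolate S. cerevisiae YJM 789 seeded 1000 cells per well; test concentration not given here.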 Conditions: higher = more signal, called active from +8 up or from −8 down.
Test [3] can be described thus: S. pombe growth modifiers, basal conditions – strain 972, OD600, 24 h, no modulator, primary screen (AID 1090).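 Note: basal condition with compound alone and no growth modifier present; test concentration not given here.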 Particulars: S. pombe 972 growth, higher = more signal, called active from +8 up or from −8 down.
Test [4] is described as follows: budding yeast growth modifiers under rapamycin – strain BY4716, OD600, 96 h, primary screen (AID 1091). Note: test concentration not given here. Conditions: S. cerevisiae BY4716 + rapamycin, higher = more signal, called active from +8 up or from −8 down.
Test [5] deals with Torsin-1A-interacting protein 2 (Homo sapiens) (UniProt Q8NFQ8). Nature of the test: small molecules binding lysate-expressed LULL1 – cell lysate, human LULL1 lysate, 635/667 nm fluorescence, primary screen (AID 1092).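 Note: probe is lysate of COS7 cells overexpressing human LULL1; score merges per-feature 667 nm fluorescence with signal-to-noise.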 Conditions: small-molecule microarray, hLULL1 lysate binding, 635 nm fluorescence; higher = more signal.
Sequence of Torsin-1A-interacting protein 2 (Homo sapiens) (Q8NFQ8 whole entry, looked up): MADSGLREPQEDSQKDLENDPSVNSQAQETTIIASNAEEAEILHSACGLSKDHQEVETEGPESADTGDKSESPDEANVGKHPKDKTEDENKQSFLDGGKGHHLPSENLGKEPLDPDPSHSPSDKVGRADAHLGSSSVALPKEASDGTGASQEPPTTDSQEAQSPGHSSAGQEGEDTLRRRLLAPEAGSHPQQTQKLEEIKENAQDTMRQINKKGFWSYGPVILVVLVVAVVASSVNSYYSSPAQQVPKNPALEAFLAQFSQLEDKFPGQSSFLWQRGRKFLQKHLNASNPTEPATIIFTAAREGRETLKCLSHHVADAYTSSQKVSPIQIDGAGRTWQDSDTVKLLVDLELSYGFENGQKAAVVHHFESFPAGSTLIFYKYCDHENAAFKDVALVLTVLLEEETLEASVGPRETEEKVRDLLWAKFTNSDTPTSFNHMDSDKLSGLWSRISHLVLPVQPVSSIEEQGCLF
The nature of test [6]: optical density change of DRC41 E. coli – strain DRC41, OD650, 24 h, E. coli filamentation project, primary screen (AID 1093).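 Note: MC1000 strain lacking acrAB efflux and sulA so SOS filamentation is blocked; test concentration not given here.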 Particulars: E. coli DRC41 growth, higher = more signal, called active from +8 up or from −8 down.
Test [7] can be described thus: probe aLefty2 binding to arrayed compounds – biochemical, biotinylated probe, 635/667 nm fluorescence, primary screen (AID 1094).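 Note: score merges spot fluorescence near 667 nm with spot signal-to-noise ratio.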 Particulars: small-molecule microarray, higher = more signal.
In test [8] the test system is Noggin (protein binding on small-molecule microarray). Nature of the test: small molecules binding Noggin protein – biochemical, 635/667 nm fluorescence, primary screen (AID 1095).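 Note: score merges 667 nm feature fluorescence with signal to noise over triplicate slides.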 Conditions: 635 nm fluorescence, higher = more signal.
In test [9] the target is Neurogenic locus notch homolog protein 3 (Homo sapiens) (UniProt Q9UM47). Briefly: small molecules binding NOTCH3 protein – biochemical, 635/667 nm fluorescence, primary screen (AID 1096). Particulars: small-molecule microarray, 635 nm fluorescence, higher = more signal.
Sequence of Neurogenic locus notch homolog protein 3 (Homo sapiens) (Q9UM47 whole entry, looked up): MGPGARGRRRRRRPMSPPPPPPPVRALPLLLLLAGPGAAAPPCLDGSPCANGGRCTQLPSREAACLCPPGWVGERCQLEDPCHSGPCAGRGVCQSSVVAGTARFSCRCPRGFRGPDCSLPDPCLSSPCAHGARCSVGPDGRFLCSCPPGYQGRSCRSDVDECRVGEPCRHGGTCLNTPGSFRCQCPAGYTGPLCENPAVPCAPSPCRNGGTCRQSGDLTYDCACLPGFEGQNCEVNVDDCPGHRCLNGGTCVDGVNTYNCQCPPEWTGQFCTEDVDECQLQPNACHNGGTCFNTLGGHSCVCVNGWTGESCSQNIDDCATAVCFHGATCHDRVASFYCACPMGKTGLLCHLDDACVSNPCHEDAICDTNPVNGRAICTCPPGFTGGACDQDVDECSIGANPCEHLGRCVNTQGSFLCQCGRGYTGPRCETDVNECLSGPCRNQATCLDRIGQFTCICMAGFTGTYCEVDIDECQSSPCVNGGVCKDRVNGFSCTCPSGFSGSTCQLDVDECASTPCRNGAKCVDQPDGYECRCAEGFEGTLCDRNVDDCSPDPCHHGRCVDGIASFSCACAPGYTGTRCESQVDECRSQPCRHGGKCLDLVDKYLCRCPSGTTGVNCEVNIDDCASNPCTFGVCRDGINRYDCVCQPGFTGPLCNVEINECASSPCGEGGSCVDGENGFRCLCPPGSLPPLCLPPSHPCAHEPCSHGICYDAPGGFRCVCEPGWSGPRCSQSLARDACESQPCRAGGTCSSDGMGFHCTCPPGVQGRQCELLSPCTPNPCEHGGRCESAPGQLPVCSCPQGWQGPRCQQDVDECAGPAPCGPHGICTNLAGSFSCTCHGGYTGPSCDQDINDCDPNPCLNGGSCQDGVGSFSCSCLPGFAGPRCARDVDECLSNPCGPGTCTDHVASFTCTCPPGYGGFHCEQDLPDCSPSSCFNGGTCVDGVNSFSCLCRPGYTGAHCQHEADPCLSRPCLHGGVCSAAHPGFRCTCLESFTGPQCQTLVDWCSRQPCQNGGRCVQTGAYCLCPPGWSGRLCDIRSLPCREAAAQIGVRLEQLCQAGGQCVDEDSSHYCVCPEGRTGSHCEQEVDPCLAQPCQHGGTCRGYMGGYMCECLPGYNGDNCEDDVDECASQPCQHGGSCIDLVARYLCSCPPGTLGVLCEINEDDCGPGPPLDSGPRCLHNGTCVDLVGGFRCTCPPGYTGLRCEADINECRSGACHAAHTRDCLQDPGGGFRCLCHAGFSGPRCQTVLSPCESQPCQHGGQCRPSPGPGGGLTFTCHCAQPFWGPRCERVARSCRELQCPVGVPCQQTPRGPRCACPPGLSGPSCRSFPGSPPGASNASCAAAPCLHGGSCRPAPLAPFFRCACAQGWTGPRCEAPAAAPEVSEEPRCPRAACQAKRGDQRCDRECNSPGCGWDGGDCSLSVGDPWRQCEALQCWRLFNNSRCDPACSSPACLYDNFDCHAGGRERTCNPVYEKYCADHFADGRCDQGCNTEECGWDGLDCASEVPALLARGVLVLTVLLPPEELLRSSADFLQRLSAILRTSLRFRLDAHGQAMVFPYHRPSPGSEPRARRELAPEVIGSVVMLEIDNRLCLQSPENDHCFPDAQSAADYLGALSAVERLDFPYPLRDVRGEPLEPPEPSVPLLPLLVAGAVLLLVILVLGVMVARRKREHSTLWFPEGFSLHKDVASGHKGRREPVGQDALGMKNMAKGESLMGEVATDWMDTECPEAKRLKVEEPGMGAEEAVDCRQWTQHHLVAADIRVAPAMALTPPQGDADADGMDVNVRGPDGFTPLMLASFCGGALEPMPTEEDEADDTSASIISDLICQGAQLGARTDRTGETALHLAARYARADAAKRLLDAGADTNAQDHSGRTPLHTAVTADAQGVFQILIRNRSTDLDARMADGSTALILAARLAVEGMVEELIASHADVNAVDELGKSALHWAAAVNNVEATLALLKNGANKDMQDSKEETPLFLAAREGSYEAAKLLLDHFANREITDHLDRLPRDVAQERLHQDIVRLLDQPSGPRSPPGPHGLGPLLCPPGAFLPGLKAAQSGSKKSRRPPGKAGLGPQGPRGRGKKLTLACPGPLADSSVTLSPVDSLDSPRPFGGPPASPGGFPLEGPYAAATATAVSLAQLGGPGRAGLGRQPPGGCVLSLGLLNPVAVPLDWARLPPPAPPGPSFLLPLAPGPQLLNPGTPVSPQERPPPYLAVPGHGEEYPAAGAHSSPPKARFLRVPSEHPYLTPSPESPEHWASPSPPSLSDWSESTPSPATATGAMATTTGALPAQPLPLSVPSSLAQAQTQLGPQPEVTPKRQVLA
A short description of test [10]: probe aEGFR binding to arrayed compounds – biochemical, biotinylated probe, 635/667 nm fluorescence, primary screen (AID 1097).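 Note: probe is a biotinylated anti-EGFR antibody binding compounds printed on slides; score combines fluorescence near 667 nm and signal to noise of each spot.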 Conditions: small-molecule microarray, higher = more signal.

On to `Cc1ccc(S[C@]2(C(=O)NCC(F)(F)F)CC(=O)N(C(C)C)[C@@H]2c2ccc(CO)cc2I)cc1`, for which the composite z-score in [1] is -0.466; in test [5], 1.15; in test [7], -0.0873; in test [8], -1.13; in test [9], -1.01; in test [10], -0.2. Besides, the z-score in test [2] is -0.0408 (inactive); in [3], -0.704 (inactive); in test [4], 2.23 (inactive); in test [6], 0.0493 (inactive).

Regarding `C=CCC(OC(C)=O)[C@@H]1[C@@H](N(Cc2ccc(-c3ccccc3)cc2)C(=O)Cc2ccc(F)cc2)c2cc(OCCCO)ccc2N1C(=O)c1ccc(-c2ccccc2)cc1` (stereo not given in full), the composite z-score in test [1] is -0.838; in test [5], -0.404; in test [7], 0.0631; in test [8], -0.237; in [9], -0.239; in test [10] it was -0.0372. Moreover, the z-score in test [2] is -2.19 (inactive); in [3], -0.379 (inactive); in [4] it was -0.694 (inactive); in [6], 0.996 (inactive).

Take `CCCC=C(CCC)[C@@H](NC(=O)Oc1ccc(F)cc1)c1ccc(C(=O)OC)cc1`: the composite z-score was 0.598 in test [1]; 3 in [5]; 0.212 in test [7]; -0.149 in test [8]; 0.775 in [9]; 0.601 in test [10]. In addition, the z-score in test [2] is 0.876 (inactive); in test [3], 1.99 (inactive); in test [4] it was 2.32 (inactive); in test [6] it was -0.211 (inactive).

Consider `O=C(C1N=C(c2ccc(OCCCO)cc2)N(c2ccccc2)O1)N1CCOCC1` (stereo not given), for which the composite z-score in test [1] was 1.55; in [5], 2.22; in [7], -0.134; in [8] it was 1.53; in test [9] it was 1.09; in test [10], 0.184. Also, the z-score in test [2] is -0.867 (inactive); in test [3], -0.992 (inactive); in [4], -0.566 (inactive); in test [6], 1.75 (inactive).

For `COc1ccc([Si](C)(C)[C@H]2[C@H](CCn3cc([C@H](O)c4ccccc4)nn3)O[C@@]3(C(=O)N(Cc4cccc(N5CCOC5=O)c4)c4ccccc43)[C@@H]2C)cc1`, the composite z-score in [1] is 0.961; in [5], 0.872; in [7] it was 0.0342; in test [8], 0.827; in test [9], 1.04; in [10], 0.117. The z-score is -0.0578 (inactive) in test [2], 0.947 (inactive) in test [3], 1.95 (inactive) in test [4] and -0.565 (inactive) in test [6].

In the case of `C=CC[C@]12N=C(c3ccc(OCCCO)cc3)O[C@H]1c1ccccc1N(Cc1ccccc1)C2=O`, the composite z-score in test [1] was 1.46; in [5] it was 1.04; in test [7], 0.331; in [8] it was 0.313; in [9] it was 0.483; in test [10], -0.0692. Also, the z-score was -0.523 (inactive) in test [2], -0.371 (inactive) in test [3], 1.89 (inactive) in [4] and 0.508 (inactive) in test [6].

As for `COCCOC(=O)N1C(=O)[C@@]2(c3cc(C#CCCO)ccc31)[C@H](c1ccc(OCCO)cc1)N1[C@H](c3ccccc3)[C@H](c3ccccc3)OC(=O)[C@H]1[C@@H]2C(=O)N1CCN(c2ncccn2)CC1`, the composite z-score is 1.55 in test [1]; 2.42 in test [5]; -0.123 in test [7]; 1.23 in [8]; 1.06 in [9]; -0.0066 in test [10]. For the same compound, the z-score in test [2] was -0.01 (inactive); in [3], 0.342 (inactive); in [4], 2.94 (inactive); in test [6], -0.0542 (inactive).

Take `[N-]=[N+]=NCc1ccccc1C[C@]1(C(=O)N2CCOCC2)N=C(c2ccc(OCCCO)cc2)O[C@H]1c1ccccc1N=[N+]=[N-]`: the composite z-score stood at 1.41 in [1]; 3.51 in test [5]; 0.349 in [7]; 1.5 in test [8]; 1.03 in test [9]; 0.144 in test [10]. The z-score is -1.18 (inactive) in test [2], -2.26 (inactive) in test [3], 2.79 (inactive) in test [4] and 0.188 (inactive) in test [6].

With `C#CCN(CC1=CCCCC1)[C@H](c1ccccc1Br)[C@@H](O)Cc1ccccc1`, the composite z-score in test [1] was 0.249; in test [5], 1.04; in [7] it was -0.0724; in test [8] it was -0.51; in test [9], -0.721; in test [10], -0.356. Besides, the z-score in [2] is 0.119 (inactive); in test [3], -4.79 (inactive); in [4] it was -0.655 (inactive); in test [6] it was 1.79 (inactive).

`CCCCc1cn(C[C@H](Cc2ccccc2)NC(=O)N[C@H](CO)CCc2oc(C(C)=O)c(C(=O)OC)c2C(=O)OC)nn1`: the composite z-score in test [1] is 1.54; in test [5], 1.7; in [7], 0.165; in test [8], 1.14; in test [9] it was 1.1; in [10], 0.114. The z-score in test [2] is -0.425 (inactive); in [3], -0.0326 (inactive); in test [4], -0.173 (inactive); in test [6], 0.0003 (inactive).

For the compound `[N-]=[N+]=Nc1ccccc1C[C@]1(C(N)=O)N=C(c2ccc(OCCCO)cc2)O[C@H]1c1ccccc1`, the composite z-score in test [1] was 0.203; in test [5] it was 3.19; in test [7], -0.0893; in test [8] it was -0.194; in test [9] it was 0.444; in test [10], -0.115. Moreover, the z-score in test [2] is 0.515 (inactive); in test [3], 0.248 (inactive); in test [4], 0.143 (inactive); in test [6], 0.104 (inactive).

For the compound `C=CC[C@@]1(C(=O)N(C)C)N=C(c2ccc(OCCCO)cc2)O[C@@H]1c1ccccc1N=[N+]=[N-]`, the composite z-score in test [1] came out at 1.55; in [5] it was 3.57; in test [7] it was 0.193; in test [8], 1.07; in test [9], 1.06; in [10], 0.276. Also, the z-score in test [2] was -0.431 (inactive); in [3], -0.0481 (inactive); in [4], -0.0865 (inactive); in test [6] it was 0.724 (inactive).

`CCCCC=C[C@@H](NC(=O)Oc1cccc(C(F)(F)F)c1)c1ccccc1`: the composite z-score was 0.745 in test [1]; 0.277 in test [5]; 0.839 in test [7]; -0.0732 in test [8]; 1.08 in [9]; 0.4 in [10]. Also, the z-score was 1.06 (inactive) in test [2], 0.0148 (inactive) in test [3], 1.01 (inactive) in test [4] and -2.21 (inactive) in test [6].

Turning to `C=CC[C@]1(C(=O)NCCCOC)N=C(c2ccc(OCCCO)cc2)O[C@H]1c1ccccc1N=[N+]=[N-]`, the composite z-score in test [1] is 1.55; in [5], 3.48; in test [7], 0.0482; in [8] it was 0.444; in [9], 0.935; in test [10], -0.265. Moreover, the z-score was -0.707 (inactive) in [2], -0.688 (inactive) in test [3], 1.47 (inactive) in test [4] and 0.421 (inactive) in test [6].

Regarding `COc1ccc(CCNC(=O)[C@@H]2c3ccccc3C(=O)N(C3Cc4ccccc4C3)[C@H]2c2ccc(CO)cc2)cc1`, the composite z-score in test [1] was 1.34; in [5] it was 1.75; in test [7] it was 0.0349; in test [8], -0.155; in test [9], -0.145; in test [10] it was -0.0624. Moreover, the z-score in test [2] was 0.629 (inactive); in test [3], 0.0128 (inactive); in test [4] it was 0.332 (inactive); in test [6] it was -0.141 (inactive).
